Assay results: PubChem BioAssay (Tox21)
Records with an inconclusive call do not appear. Where a call stands in place of a potency, no number is given. Active and inactive are the calls of the source. The call rests on the fitted dose curve; in most records, active means well fitted activation curve with a large enough effect in the repeat runs; inconclusive means weak or mixed curves; inactive means flat fitted curve, though single readings scatter.

Test: A CellTox Green Cytotoxicity Assay to monitor cytotoxicity in HEK293 cells - 32 hour (AID 1224881); further: nearly all actives have a fitted effect of over 40% in size
Details: CellTox Green fluorescence; series mostly up to 76.8 µM
Source text: National Center for Advancing Translational Sciences [NCATS]
NIH Chemical Genomics Center [NCGC]
U.S. Environmental Protection Agency [EPA]
National Institutes of Environmental Health Sciences [NIEHS]
National Toxicology Program [NTP]
Cell-based models are critical for drug discovery. Determining the natural cytotoxic effects resulting from test compounds is an essential research activity. A CellTox Green Cytotoxicity Assay to monitor cytotoxicity in real time of continues cell culture during 40 hours of the compound treatment was used to screen Tox21 10K library compounds in Hek293 cells. CellTox Green Cytotoxicity Assay is a nonlytic, homogeneous, biofluorescent method to measure cytotoxicity in cell culture after experimental manipulation. The assay system uses a proprietary asymmetric cyanine dye that is excluded from viable cells but preferentially stains the dead cell's DNA. […] Viable cells produce no appreciable increases in fluorescence. Therefore, the fluorescence signal produced by the binding interaction with dead cell DNA is proportional to cytotoxicity.
The mixture of Hek293 cell suspension and reagents were dispensed at 600cells/6 ul/well in 1536-well tissue culture treated black solid bottom plates using a Multidrop dispenser. After the assay plates were incubated at a 37 C/5% CO2 incubator for 5 hours, 23 nL of compounds dissolved in DMSO, positive and negative controls was transferred to the assay plate by a pintool work station. The plates were incubated at 37 C for 40 hours. The fluorescence intensity were measured at 0h, 8h, 16h, 24h, 32h and 40h time points using ViewLux plate reader during compound treatment.
Potency means the concentration at half of the fitted maximal effect.

SMILES | Potency | cytotoxicity increase
CCCCOCCOC(=O)c1cccnc1 | inactive | 
Cc1ccc2c(c1[N+](=O)[O-])C(=O)c1ccccc1C2=O | inactive | 
O=C(c1ccccc1)C1CCC1 | 24.5 µM (active) | 
COC(CC(C)CCCC(C)(C)O)OC (stereo not given) | inactive | 
O=S(=O)(Cl)c1c(Cl)cccc1Cl | inactive | 
CCCCCCCCCCCCCCCC(=O)OCC | inactive | 
COC(=O)CC(C(C)=O)C(=O)OC (stereo not given) | inactive | 
O=P(O)(O)Oc1ccccc1 | inactive | 
O=C(O)c1cccc(Oc2ccccc2)c1 | inactive | 
O=C(O)CCC(=O)c1ccc(-c2ccccc2)cc1 | inactive | 
CCCCCC | inactive | 
CC(=O)OC(C)C[N+](C)(C)C (stereo not given) | inactive | 
COc1ccc(C)cc1 | inactive | 
COc1ccc(C2C(=O)c3ccccc3C2=O)cc1 | inactive | 
CC(C)OC(=O)c1ccccc1C(=O)OC(C)C | inactive | 
Cc1ccc2c(c1)CCCN2 | inactive | 
Nc1c(Cl)cc(Cl)cc1[N+](=O)[O-] | inactive | 
COc1cc(NCc2ccc3nc(N)nc(N)c3c2C)cc(OC)c1OC | inactive | 
CC[C@H]1OC(=O)[C@H](C)[C@@H](O[C@H]2C[C@@](C)(OC)[C@@H](O)[C@H](C)O2)[C@H](C)[C@@H](O[C@@H]2O[C@H](C)C[C@H](N(C)C)[C@H]2O)[C@](C)(O)C[C@@H](C)C(=O)[C@H](C)[C@@H](O)[C@]1(C)O | inactive | 
Cc1ccc2nc(N)[nH]c(=O)c2c1Sc1ccncc1 | inactive | 

SMILES | Potency | cytotoxicity increase
COc1cc(OC)c2ccc(=O)oc2c1 | inactive | 
O=C(O)c1cc(Cl)cc(Cl)c1O | inactive | 
CCN(CC)CCOC(=O)C(c1ccccc1)c1ccccc1 | inactive | 
NC(=O)CCCCC(N)=O | inactive | 
Cc1ccc(NC(=O)N(C)C)cc1NC(=O)N(C)C | inactive | 
CC(=O)OCC(=O)[C@@]1(OC(C)=O)[C@@H](C)C[C@H]2[C@@H]3C[C@H](F)C4=CC(=O)C=C[C@]4(C)[C@@]3(F)[C@@H](O)C[C@@]21C | inactive | 
CC(C)(C(=O)c1cccnc1)c1cccnc1 | inactive | 
Cc1cc(CCCOc2c(C)cc(-c3noc(C(F)(F)F)n3)cc2C)on1 | inactive | 
Nc1ccc(N=Nc2ccc(N)cc2)cc1 | inactive | 
O=c1[nH][nH]c(=O)c2cc([N+](=O)[O-])ccc12 | inactive | 
CCN(CC)CC(=O)Nc1c(C)cccc1C(=O)OC | inactive | 
CCSC(=O)N(CC)CC | inactive | 
C=C(C)c1ccccc1 | inactive | 
COc1ccc(CCN(C)CCCN2CCc3cc(OC)c(OC)cc3CC2=O)cc1OC | inactive | 
O=C(O)c1cccc(C[C@@H]2COc3ccc(OCc4nc5cc(F)ccc5s4)cc3[C@@H]2O)c1 | inactive | 
O=C1OC(=O)c2c(Br)c(Br)c(Br)c(Br)c21 | inactive | 
C1=CCC2CC=CC2C1 (stereo not given) | inactive | 
COc1ccc2nc(S(=O)Cc3ncc(C)c(OC)c3C)[nH]c2c1 (stereo not given) | inactive | 
c1ccc2sc(SSc3nc4ccccc4s3)nc2c1 |  | 13.3% [at 15.8 µM] (inactive)
CCCCCCCCCCCCCCCCCC(=O)OCC(CC)CCCC (stereo not given) | inactive | 
